# ± gives the standard deviation.
# Legend:
# Details in all cases: modulator concentration 10 µM
# [1] = tested on: RAW-Dual (murine macrophage reporter line); assay: NF-kB reporter (SEAP) activity fold change vs agonist alone; higher = enhanced NF-kB activity
# Method in brief: (§1)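 In 384-well plates holding 50 000 RAW-Dual murine macrophage reporter cells per well, compound at 10 μM final was pre-incubated for 1 hour at 37 °C, after which a PRR agonist was added overnight. Supernatant SEAP read with QUANTI-Blue at 620 nm absorbance reported NF-κB, and Lucia luciferase read with QUANTI-Luc luminescence reported IRF. Fold change values come from dividing each reporter signal by the mean of agonist-only control wells on the same plate, averaged over replicate plates with propagated errors.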
# [2] = tested on: RAW-Dual (murine macrophage reporter line); assay: IRF reporter (Lucia luciferase) activity fold change vs agonist alone; higher = enhanced IRF activity
# Method in brief: as §1
# [3] = tested on: RAW-Dual (murine macrophage reporter line); assay: viability score (confluency relative to resting cells, overnight) (fraction); higher = more viable, active = viable (0.7 or more)
# Method in brief: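 Confluency was the readout: RAW-Dual macrophages were imaged with IncuCyte after an overnight exposure to compound at 10 μM final. IncuCyte software produced two masks over all imaged wells. The viability score expresses confluency against resting cells, and both masks had to exceed 70% of resting cells for a compound to meet the cutoff.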
# [4] = agonist: CpG ODN 1826 0.5 ug/mL
Compound,"NF-kB reporter [1, 4]",NF-kB reporter ([1]; agonist: LPS 0.1 ug/mL),NF-kB reporter ([1]; agonist: MPLA […]),IRF reporter ([2]; agonist: 3'3'-cGAMP 10 ug/mL),IRF reporter ([2]; agonist: LPS 0.1 ug/mL),IRF reporter ([2]; agonist: MPLA […]),viability score [3]
Cc1ccccc1C(=O)N(Cc1cccnc1)c1nc2c(F)cccc2s1,0.288 ± 0.019,0.749 ± 0.063,0.645 ± 0.038,1.34 ± 0.06,1.06 ± 0.11,0.952 ± 0.093,0.984 (active)
COc1ccc(CNC2CCCc3ccccc32)c(OC)c1C (stereo not given),0.166 ± 0.016,0.504 ± 0.058,1.09 ± 0.1,1.24 ± 0.04,1.21 ± 0.14,1.42 ± 0.29,0.192 (inactive)
COc1ccc(Cn2cc3c(-c4ccc(F)cc4)nnc-3c3cc(OC)c(OC)cc32)cc1,0.318 ± 0.026,1.17 ± 0.13,2.16 ± 0.1,1.79 ± 0.12,2.42 ± 0.18,3 ± 0.35,0.141 (inactive)
COc1ccc2cc(CCC(C)=O)ccc2c1,1.23 ± 0.19,1.19 ± 0.56,1.06 ± 0.11,0.931 ± 0.03,1.18 ± 0.45,1.2 ± 0.098,0.95 (active)
O=C(CCCN1C(=O)c2cccc3cccc(c23)C1=O)NCCO,1.04 ± 0.061,0.976 ± 0.078,0.963 ± 0.025,1 ± 0.072,1.12 ± 0.052,1.05 ± 0.1,0.995 (active)
COC(CNC(=O)COc1cccc2c1OC(C)(C)C2)c1ccc(Cl)s1 (stereo not given),0.539 ± 0.028,1.19 ± 0.1,0.998 ± 0.043,0.873 ± 0.046,0.883 ± 0.06,1.14 ± 0.34,0.939 (active)
O=C(c1ccc(-c2nc3ccccc3s2)s1)N1CCOCC1,1.08 ± 0.11,1.02 ± 0.15,1.16 ± 0.17,0.879 ± 0.06,1.19 ± 0.25,1.21 ± 0.44,0.964 (active)
N#Cc1c(NC(=O)c2cccc3ccccc23)sc2c1CCCC2,1.67 ± 0.13,0.863 ± 0.073,1.14 ± 0.12,0.616 ± 0.019,1.35 ± 0.18,1.48 ± 0.23,0.879 (active)
CCC(=O)c1c(O)cc(O)cc1O,1.03 ± 0.083,1.1 ± 0.055,1.04 ± 0.055,0.922 ± 0.056,0.946 ± 0.081,0.84 ± 0.071,0.999 (active)
O=C(CCCN1CC=C(n2c(=O)[nH]c3ccccc32)CC1)c1ccc(F)cc1,0.788 ± 0.06,0.828 ± 0.078,0.71 ± 0.069,0.975 ± 0.052,0.932 ± 0.15,1.21 ± 0.2,0.276 (inactive)
Cc1ccc(-n2c(=O)c3c4c(sc3n3c(S)nnc23)CCCC4)cc1,0.968 ± 0.063,1.07 ± 0.069,0.923 ± 0.1,0.959 ± 0.035,1.41 ± 0.21,1.15 ± 0.1,0.993 (active)
O=C(COc1ccc(Cl)cc1)Nc1ccc(OC(F)(F)F)cc1,1.03 ± 0.069,1 ± 0.078,0.943 ± 0.043,0.989 ± 0.072,0.973 ± 0.1,0.88 ± 0.18,0.993 (active)
Cc1oncc1C(=O)NCCn1nc(C(F)(F)F)cc1C1CC1,1.06 ± 0.096,1.05 ± 0.081,0.991 ± 0.067,0.972 ± 0.039,0.978 ± 0.087,0.935 ± 0.21,1 (active)
COc1ccc(-n2nc(C(N)=O)c3c2C(=O)N(c2ccc(N4CCCCC4=O)cc2)CC3)cc1,0.793 ± 0.076,0.859 ± 0.052,1.12 ± 0.12,0.994 ± 0.046,1.19 ± 0.073,1.33 ± 0.11,1.01 (active)
NCCCS(=O)(=O)O,0.883 ± 0.069,1 ± 0.072,0.98 ± 0.024,1.06 ± 0.058,0.978 ± 0.039,0.891 ± 0.12,0.998 (active)
O=C1NC(=O)C(=Cc2ccc(-c3cccc(Cl)c3)o2)S1,0.774 ± 0.36,0.761 ± 0.064,0.776 ± 0.064,0.747 ± 0.032,1.13 ± 0.14,1.2 ± 0.16,0.943 (active)
COc1ccc(S(=O)(=O)NNc2ccc([N+](=O)[O-])cc2[N+](=O)[O-])cc1,1.21 ± 0.07,0.864 ± 0.059,0.777 ± 0.05,0.342 ± 0.025,1.22 ± 0.19,1.34 ± 0.14,0.962 (active)
Fc1ccc2ccccc2c1,0.958 ± 0.077,0.979 ± 0.16,1.01 ± 0.13,1.03 ± 0.033,1.12 ± 0.12,1.15 ± 0.18,1.01 (active)
CCOC(=O)C1=C(C)NC(C)=C(C(=O)OC)C1c1ccc([N+](=O)[O-])cc1 (stereo not given),0.97 ± 0.24,1.01 ± 0.12,1.13 ± 0.23,1.16 ± 0.049,1.01 ± 0.21,1.09 ± 0.21,0.985 (active)
Cc1cn[nH]c1,0.122 ± 0.015,0.0449 ± 0.0036,0.154 ± 0.0086,0.685 ± 0.032,1.81 ± 0.19,2.85 ± 0.43,0.702 (active)
Cc1c(C#N)sc2nc(-c3ccccc3)nc(N=CN(C)C)c12,1.01 ± 0.086,1.05 ± 0.095,0.952 ± 0.027,0.94 ± 0.056,0.971 ± 0.078,1.03 ± 0.18,1 (active)
COC(CNC(=O)c1cc2ccccc2[nH]1)c1ccc(Cl)s1 (stereo not given),0.989 ± 0.23,1.06 ± 0.081,1.12 ± 0.11,0.917 ± 0.045,1.26 ± 0.14,1.48 ± 0.19,0.882 (active)
Nc1ccc(S(=O)(=O)NCCO)cc1,0.983 ± 0.07,1.06 ± 0.12,0.996 ± 0.068,0.973 ± 0.042,1.4 ± 0.12,1.07 ± 0.11,1 (active)
CCOc1ccccc1NC(=O)Nc1ccc2c(c1)CC(=O)N2CC,1.17 ± 0.083,0.945 ± 0.092,0.998 ± 0.028,0.694 ± 0.037,0.844 ± 0.077,0.797 ± 0.089,0.998 (active)
COc1ccc(NC(=O)CN(c2ccc(C)c(C)c2)S(C)(=O)=O)cc1,0.831 ± 0.068,1.02 ± 0.061,1.07 ± 0.12,0.88 ± 0.046,1.46 ± 0.084,1.53 ± 0.14,0.998 (active)
